# This is a sample that favours compounds with a hit; in the whole collection about 10% have one here.
# FLuc inh – Photinus pyralis luciferase inhibition; P08659; purified P. pyralis luciferase, luminescence, biochemical; Potency, µM (highest dose often 115 µM), usual class: inhibitors; 76,000 tested, 2.5% active; note: nearly all actives have a fitted effect of over 65% in size
#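 Luminescence read by CCD imager after adding enzyme (10nM final) to wells holding compound, titrated in qHTS. Substrates 10uM each D-luciferin and ATP; buffer 50mM Tris acetate pH 7.5, 10mM Mg acetate, Tween-20, BSA.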
# 3T3 cytotox – cytotoxic compounds in NIH 3T3 cells; Potency, µM (series often up to 96.7 µM), for inactives: at the top dose activity change, negative = cytotoxicity, usual class: inhibitors; NIH 3T3 viability, CellTiter-Glo ATP luminescence, 48-72 h; 94,000 tested, 4.3% active; note: nearly all actives have a fitted effect of over 55% in size
#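 Viability of NIH 3T3 cells after 48 or 72 hr compound treatment at 37 °C was assessed by CellTiter-Glo, with luminescence imaged following a 10 min room-temperature step.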
# HEK cytotox – kills HEK 293 cells; AID 1345083; HEK 293 viability, ATP luminescence (CellTiter-Glo), 48-72 h; Potency, µM (top dose mostly 115 µM), for inactives: at the highest dose activity change, negative = cytotoxicity, usual class: inhibitors; 94,000 tested, 6.6% active; note: nearly all actives have a fitted effect of over 60% in size
#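 HEK 293 seeded at 250 cells/well receive compound via pintool. After 48 or 72 hr at 37 degree Celsius, 5% CO2 and 95% humidity, CellTiter-Glo is dispensed and luminescence read following 10 min at room temperature.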
# GPT2 inhibitor – blocks human glutamate pyruvate transaminase 2; Potency, µM (doses to about 57.7 µM), inactives show top-dose activity change, negative = inhibition, actives largely listed as inhibitors; Q8TD30; 100,000 tested, 0.25% active; Recombinant GPT2, coupled pyruvate oxidase/HRP Amplex Red fluorescence; AID 1671188; note: nearly all actives have a fitted effect of over 60% in size
# Target sequence (Q8TD30 whole entry, looked up): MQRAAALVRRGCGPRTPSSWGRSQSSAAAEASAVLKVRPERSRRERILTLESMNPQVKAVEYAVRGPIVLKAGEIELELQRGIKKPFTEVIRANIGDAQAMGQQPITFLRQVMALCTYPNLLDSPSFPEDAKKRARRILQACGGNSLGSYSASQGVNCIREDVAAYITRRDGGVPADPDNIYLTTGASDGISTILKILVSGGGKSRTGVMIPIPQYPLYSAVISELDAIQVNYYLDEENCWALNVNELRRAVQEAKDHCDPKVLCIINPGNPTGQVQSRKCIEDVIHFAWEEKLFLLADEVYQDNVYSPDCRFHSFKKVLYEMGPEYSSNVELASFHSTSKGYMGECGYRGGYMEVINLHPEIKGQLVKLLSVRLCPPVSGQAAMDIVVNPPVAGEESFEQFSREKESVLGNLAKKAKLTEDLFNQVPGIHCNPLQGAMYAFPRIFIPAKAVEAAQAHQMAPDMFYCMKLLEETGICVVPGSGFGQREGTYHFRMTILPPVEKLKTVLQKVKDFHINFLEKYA
#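 Inhibition is scored from Amplex Red fluorescence generated when pyruvate oxidase and HRP act on pyruvate released by GPT2. Reactions contain 10ng/uL enzyme, 250uM a-KG and 2mM L-alanine and run 30 min at room temperature.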
# hNpr1 antagonist – human Npr1 receptor antagonism | P16066 | Potency, µM (top dose mostly 46.3 µM), for inactives: at the highest dose activity change, negative = inhibition, hits mostly inhibitors | HEK293 hNpr1 GloSensor cGMP, ANP-stimulated luminescence | 76,000 tested, 1.6% active; calls by dose curve; note: nearly all actives have a fitted effect of over 60% in size
#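 HEK293 cells stably expressing human Npr1 and cGMP GloSensor pGS-40F, loaded 2 h with 2% GloSensor reagent, given compound 30 min at room temperature. Luminescence read before and 20 min after 0.1 nM hNppA.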
# * = called active by the depositor; i = inactive; ? = inconclusive; . = not tested or not shown; ! = repeats disagree; [ ] = dose if it differs, or a comment. Unless noted, calls come from the whole dose curve; as a rule, active = well fitted curve in the direction sought with a large enough effect; inconclusive = small, poorly fitted or top-dose-only effect, or another doubt; inactive = no such curve, though single readings can be large; an effect the other way counts as inactive or inconclusive. % is set by controls: 0 for no effect and ±100 for the full control effect; potency is the fitted concentration of half-maximal effect.
SMILES,FLuc inh,3T3 cytotox,HEK cytotox,GPT2 inhibitor,hNpr1 antagonist
Cc1nn2c(c1-c1ccccc1N1CCCC1)N(C(=O)c1cccc(N(C)C)c1)CCC2,i,?,89µM*,0%[88.5 µM],-5%[70.6 µM]
CC1CCN(c2ccc(-c3cccc(N)c3)nn2)CC1,0.1µM*,32µM*,32µM*,1%,0.63µM*
CC(=O)N1CCCN(CC[C@H]2CN(C(=O)c3ccc(C(F)(F)F)cc3)CC[C@H]2CC(=O)O)CC1,i,4%,2%,-4%,4%
O=C1CCCN1CCN1CCOc2c(O)cc(-c3csc4ccccc34)cc2C1,i,?,45µM*,4%,2%
CC(C)(C)c1ccc(C(=O)Nc2ccc(C(O)[C@H]3COCC(=O)N3Cc3ccccn3)cc2)cc1 (stereo not given in full),16µM*,?,?,1%,-15%
COc1ccc(-c2noc([C@@H]3C[C@@H](O)CN3Cc3ccccn3)n2)cc1,?,35µM*,?,2%[88.5 µM],?
CC1=C[C@@H](CNC(C)C)[C@H](C(C)C)C[C@H]1Cc1nnc(C(C)(C)C)o1,i,-5%[138 µM],-1%[172 µM],-11%[88.5 µM],-3%[70.6 µM]
CNC(=O)c1ccc(CNc2nc(CCN)nc3sc(C)c(C)c23)o1,i,?,50µM*,-5%,-18%
COc1ccc(Nc2ccnc(N3CCCC(C(=O)N4CCC(c5ccccc5)CC4)C3)n2)cc1 (stereo not given),.,?,?,-10%,.
CN1c2cc(C(=O)Nc3ccc(Oc4ccccc4)cc3)ccc2C(=O)N2CCCCC21 (stereo not given),50µM*,?,?,i,?
O=C(COc1ccccc1)N1CCCC(n2cc(-c3nc(C4CC4)no3)nn2)C1 (stereo not given),i,1%,-1%,-8%,-2%
COc1ccc(-c2c(C(=O)NCCc3ccccc3)nc3sccn23)cc1,.,?,?,-11%,.
COc1ccc(-c2ccc(C(=O)N(C)c3ccccc3)cc2)nn1,.,13µM*,22µM*,.,.
COc1ccc(Nc2nccc3c(=O)cc(N4CCOCC4)oc23)cn1,i,89µM*,-32%[172 µM],?,9%[70.6 µM]
O=c1cc(N2CCOCC2)oc2c(NCc3cnccn3)nccc12,i,100µM*,-3%[172 µM],i,4%[70.6 µM]
CN1CCC2(C1)CN(CC1CC1)c1ccc(C(=O)NCc3cccs3)cc12 (stereo not given),i,?,100µM*,i,-11%[70.6 µM]
Cc1ccccc1CC(=O)N1CCC(n2cc(-c3nc(-c4ccccc4)no3)nn2)CC1,i,-4%,-22%,i,0%
C#CCNC(=O)C1CCCCN1Cc1ccc(-c2cccs2)cc1 (stereo not given),.,?,?,i,.
OCc1ccc(CN2C[C@H](O)C[C@H]2c2nc(-c3ccc4c(c3)OCO4)no2)o1,18µM*,-28%[174 µM],-16%[172 µM],?,-13%[70.6 µM]
COc1ccccc1-c1cccc(CN2CCCC(C(=O)Nc3ccc(F)cc3)C2)c1 (stereo not given),.,?,13µM*,i,.
COc1cccc(-c2cc3c(=O)n(CCNC(=O)Cc4cccs4)ccn3n2)c1,16µM*,-28%,?,i,-15%
COc1ccc(-c2cn3cc(C(=O)N4CCCCC4)nc3s2)cc1,.,?,?,0%,.
O=C(CCc1nc(C2CCCN2Cc2ccc3[nH]ccc3c2)no1)N1CCCC1 (stereo not given),i,?,-16%,i,-2%
Cc1ccc(C(=O)NC2CCCN(c3cc(-c4ccccc4)[nH]n3)C2)cc1F (stereo not given),i,?,?,-1%,-18%
CCCCn1c(=O)c(C(=O)N2CCN(C(=O)Nc3ccc(Cl)cc3)CC2)nc2cccnc21,.,?,-24%,i,.
SMILES,FLuc inh,3T3 cytotox,HEK cytotox,GPT2 inhibitor,hNpr1 antagonist
O=S(=O)(c1cccs1)N1CCCCC1c1nc(CCOCC2CC2)no1 (stereo not given),i,-38%,?,-12%,-8%
O=C(Cc1c[nH]c2ccccc12)NC1CCCc2c1[nH]c1ccc(F)cc21 (stereo not given),i,32µM*,35µM*,-10%,-15%
CNC(=O)CCn1ncc2cc(OCc3ccccc3-c3ccc(OC)cc3C)ccc21,?,?,100µM*,-2%[88.5 µM],-2%[70.6 µM]
O=C1NC2(CCN(Cc3ccc(OC(F)(F)F)cc3)C2)Oc2ccccc21 (stereo not given),i,?,?,3%,8%
O=C(Nc1cccc2ccccc12)O[C@@H]1CO[C@H]2[C@@H]1OC[C@@H]2NCC1CCCCC1,i,?,45µM*,0%[88.5 µM],-22%[70.6 µM]
CCC(=O)N1CCCN(Cc2ccc3c(c2)OCO3)c2ccccc21,i,?,45µM*,i,-2%
O=C(NCCCc1ccccc1)c1ccc2nc(-c3ccncc3)oc2c1,.,?,?,-3%[88.5 µM],.
CC(C)Oc1cccc(-c2nc(C(=O)NCc3ccco3)cs2)c1,?,?,?,-6%,-22%
CC1=C[C@@H](CN2CCN(CCO)CC2)[C@H](C(C)C)C[C@H]1Cc1nnc(C)o1,i,-8%[138 µM],-12%[172 µM],i,2%[70.6 µM]
COc1ccc(C2(C(=O)N3CCCN(c4cc(-c5ccc(C)c(C)c5)[nH]n4)CC3)CC2)cc1,i,32µM*,25µM*,?,?
COc1ccccc1Nc1ccnc(N2CCCC2C(=O)NCC(F)F)n1 (stereo not given),.,-6%,-24%,1%,.
CC(C)C[C@H](CO)NC(=O)C[C@@H]1c2nc(-c3cccnc3)sc2C[C@@H]2[C@](C)(CO)[C@H](O)CC[C@]21C,i,?,3%,4%,-4%
CC1=C[C@@H](CNS(=O)(=O)c2ccc(C)cc2)[C@H](C(C)C)C[C@H]1CC(=O)N(C)Cc1cccnc1,i,11µM*,45µM*,-5%,-19%
CCc1nc2c(c(-c3ccc(O)cc3)n1)CN(Cc1ccccc1OC)CC2,i,?,45µM*,-3%,-18%
COc1ccc(CN2CCC(O)(c3csc(CN4CCN(C)CC4)n3)CC2)cc1,i,89µM*,100µM*,-12%[88.5 µM],1%[70.6 µM]
COc1ccc2nc([C@H]3CCN(C4CCCCC4)C3)[nH]c2c1,14µM*,?,?,-1%[88.5 µM],?
Cc1ccc(C2=NC3(CCN(C(=O)c4ccc(N(C)C)cc4)CC3)ON2)cc1,?,-13%,?,i,-15%
Cn1cc(CN2CCN(c3ccc(C#N)cn3)CC2)c(-c2ccccc2)n1,i,?,79µM*,3%,2%

# From PubChem
